According to PubChem BioAssay (NCI):
This is part of a sample that, as a whole, favours compounds with a hit. Of some 83,000 tested, about 20% had one in any assay.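 96-well plates, one dose, 48 hours. Percent growth reported; active if below 10.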 A number with no mark means an inactive call. Active and inactive are the calls of the source.

Key:
Experiment in all cases: NCI-60 one-dose screen, 48 h (100 = growth as untreated, 0 = no growth, -100 = all killed)
Details in all cases: 10 µM unless noted
SR leukemia = tested on: SR leukemia
RPMI-8226 leukemia = tested on: RPMI-8226 leukemia
OVCAR-5 ovarian = tested on: OVCAR-5 ovarian
OVCAR-4 ovarian = tested on: OVCAR-4 ovarian
SK-OV-3 ovarian = tested on: SK-OV-3 ovarian
IGROV1 ovarian = tested on: IGROV1 ovarian
OVCAR-3 ovarian = tested on: OVCAR-3 ovarian
HS 578T breast = tested on: HS 578T breast
NCI/ADR-RES ovarian = tested on: NCI/ADR-RES ovarian
T-47D breast = tested on: T-47D breast
BT-549 breast = tested on: BT-549 breast
MDA-MB-435 melanoma = tested on: MDA-MB-435 melanoma
SW-620 colon = tested on: SW-620 colon
MCF7 breast = tested on: MCF7 breast
HCT-116 colon = tested on: HCT-116 colon
HCC-2998 colon = tested on: HCC-2998 colon
KM12 colon = tested on: KM12 colon

| Compound | growth (SR leukemia) | growth (RPMI-8226 leukemia) | growth (OVCAR-5 ovarian) | growth (OVCAR-4 ovarian) | growth (SK-OV-3 ovarian) | growth (IGROV1 ovarian) | growth (OVCAR-3 ovarian) | growth (HS 578T breast) | growth (NCI/ADR-RES ovarian) | growth (T-47D breast) | growth (BT-549 breast) [%] | growth (MDA-MB-435 melanoma) | growth (SW-620 colon) | growth (MCF7 breast) | growth (HCT-116 colon) | growth (HCC-2998 colon) | growth (KM12 colon) |
| --- | --- | --- | --- | --- | --- | --- | --- | --- | --- | --- | --- | --- | --- | --- | --- | --- | --- |
| O=C1C2C(c3cccs3)C=C(c3ccc(Cl)cc3)N2C(=S)N1c1ccccc1 (configuration not stated) | 97.6% | 99.3% | 96.5% | 98.1% | 109% | 93.2% | 104% | 92.2% | 103% | 100% | 92.4 | 110% | 102% | 90.9% | 101% | 111% | 104% |
| Brc1ccc(-c2nn(-c3ccccc3)cc2-c2nn[nH]n2)s1 | 87.4% | 89.5% | 108% | 92.7% | 98.2% | 102% | 96.5% | 89.9% | 103% | 89.6% | 93.2 | 103% | 97.1% | 86.7% | 88.5% | 97.6% | 99.7% |
| [2H]C([2H])([2H])Oc1ccc(/C=C/C(=O)/C=C(O)/C=C/c2ccc(OC([2H])([2H])[2H])c(OC([2H])([2H])[2H])c2)cc1OC([2H])([2H])[2H] | 18.6% | 6.79% (active) | 71.6% | 42.2% | 39% | 52.9% | 37.2% | 51.7% |  | 21.8% | 34.4 | 12.3% | 27.4% | 4.59% (active) | 5.1% (active) | 76.4% | 30.6% |
| CCOC(=O)c1cnc2sc(-c3ccc(OC)cc3)nc2c1Cl | 96.8% | 93.1% | 118% | 86.9% | 121% | 102% | 108% | 89.3% |  | 97.2% | 107 | 87.7% | 114% | 88% | 87.8% | 114% | 90.7% |
| CCN1C(=O)N(CC)C2C1NC(=S)N2/N=C/C=C/c1cccs1 (configuration not stated) | 17.8% | 25.4% | 33% | 57.3% | 43.7% | 24.5% | 2.01% (active) | 16.5% | 4.47% (active) | 66.4% | 24.1 | -26.9% (active) | 25.5% | 18.3% | 15.1% | 16.4% | 18.5% |
| CCOc1ccc(-c2cc(C3(S(=O)(=O)c4ccc(C)cc4)CC=CC3)on2)cc1 | 69.1% | 62.4% | 101% | 74.3% | 91% | 88.5% | 92% | 96.4% |  | 64.4% | 94.8 | 95.1% | 89.4% | 95.9% | 82.3% | 97.1% | 94.4% |
| COc1ccc(-c2csc(NC(=O)CSc3nc(C)cc(=O)[nH]3)n2)cc1 | 118% | 96% | 112% | 104% | 102% | 101% | 103% | 96.8% | 96.9% | 89.2% | 86.1 | 108% | 101% | 92.8% | 102% | 117% | 100% |
| COc1ccc(/C(C)=C(\c2ccc(Cl)cc2)c2ccc(OCCCN(C)C)cc2)cc1 | 0.701% (active) | 25.6% | 83.4% | 90.4% | 111% | 81.3% | 89% | 71.5% | 86.5% | 58.1% | 82.3 | 39% | 46.3% | 36.9% | 37.4% | 100% | 56.5% |
| CC1(C)C2=C(C(=O)N1Cc1ccccc1)C(c1ccco1)N(C(=O)C1CCC1)CCN2 (configuration not stated) | 94.9% | 106% | 95.6% | 97.1% | 103% | 103% | 107% | 121% | 100% | 90.9% | 106 | 101% | 103% | 103% | 92.6% | 98.4% | 101% |
| COc1ccc(-c2ccc(-c3ccc(C(=N)N)nc3)s2)cc1 | 0.29% (active) | -41.1% (active) | -73.1% (active) | -79.7% (active) | 89.2% | -84.3% (active) | -87.1% (active) | -47.5% (active) | 25.5% | -31.1% (active) | 84 | -95.8% (active) | -65.7% (active) | -65.5% (active) | -60.4% (active) | -44.9% (active) | -73.7% (active) |
| CNC(=O)c1cc(Oc2cccc3nc(NC(=O)Nc4ccc(F)cc4F)ccc23)ccn1 | 18% | 30.4% | 70.3% | -63.4% (active) | 35.3% | 35% | 0.213% (active) | 5.37% (active) | 22.5% | 21% | 45.5 | 32.6% | 59.7% | 37.8% | -33.1% (active) | 70.2% | 57.7% |
| C#CCOc1cccc(Nc2c(Cl)c(CCl)nc3ccc(Oc4ccccc4)cc23)c1 | 10.4% | 24.5% | 82.7% | 75% | 109% | 43.2% | 31.6% | 74.9% | 60.2% | 82.1% | 15.8 | 15.6% | 20.6% | 12.9% | 27.2% | 104% | 69.7% |
| C=CCn1c(SCC(=O)Nc2ccc(C(=O)/C=C/c3ccc(Cl)cc3)cc2)nnc1-c1ccc(Cl)c(Cl)c1 | 57% | -34.5% (active) | 90.5% | 86.7% | 85.7% | 76.4% | 83.8% | 90.8% | 83.9% | 76.6% | 78 |  | 90.9% | 19.7% | -71.5% (active) | 95.9% | 85.2% |
| CN1CCN(Cc2ccc(NC(=O)c3cncc(C#Cc4c(N)ncc5c(F)cccc45)c3)cc2C(F)(F)F)CC1 | -49% (active) | -26.5% (active) | -33.3% (active) | -59.1% (active) | 2.69% (active) | -69.4% (active) | -84.8% (active) | -25.8% (active) | -45.1% (active) | -25.2% (active) | 12.5 | -83% (active) | -51.9% (active) | -67.3% (active) | -89.1% (active) | -11.9% (active) | -72.9% (active) |
| COC(=O)c1c(C)nc(C)c2c1C(=O)C(Br)=C(NCCN1CCOCC1)C2=O | 107% | 93.7% | 118% | 73.8% | 138% | 96.2% | 13.2% | 110% | 103% | 114% | 101 | 56.1% | 92.1% | 82.3% | 67.4% |  | 96.9% |
| CCN(CC)c1ccc(/C=N/NC(=O)c2ccccc2Nc2ccnc(C(F)(F)F)c2)c(O)c1 | 65.1% | 26.5% | 57.3% | 33.1% | 19.9% | 47.5% | 36.7% | 61.1% |  | 22.3% | 38.5 | 29.3% | 37.3% | 20.4% | 27.7% | 76.7% | 31.4% |
| CCOC(=O)/C(=C\c1ccccc1Cl)P(=O)(OCC)OCC | -0.778% (active) | 7.93% (active) | 82.4% | 75.1% | 95.7% | 65.7% | 56.1% | 80.3% | 44% | 39.5% | 57.6 |  | 46.6% | 17.8% | 44.2% | 94.5% | 52.9% |
